KinaseGlo FLuc – blocks Kinase-Glo luciferase, a counter-screen artifact; Q27757; Kinase-Glo luciferase, ATP luminescence, 8 min; Potency, µM (highest dose often 38.3 µM), for inactives: at the top dose activity change, negative = inhibition, hits mostly inhibitors; 200,000 tested, 0.28% active; active means well fitted inhibition curve with a large enough effect; inconclusive means small, poorly fitted or top-dose-only effect; further: potency means the concentration at half of the fitted maximal effect; nearly all actives have a fitted effect of over 60% in size
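Luminescence was the read-out, taken after 8-minute incubation at ambient temperature. Luciferase turned over luciferin with 10 uM ATP in imidazole pH 7.2 buffer containing KCl, MgCl2, Tween 20 and BSA.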
HPGD inh – blocks human HPGD enzyme activity; P15428; purified HPGD, NADH fluorescence kinetic, PGE2 substrate; Potency, µM, without a hit: at the highest dose activity change, negative = inhibition, usual class: inhibitors; 150,000 tested, 4.3% active; AID 894; further: potency means the concentration at half of the fitted maximal effect
Target sequence (P15428 whole entry, looked up): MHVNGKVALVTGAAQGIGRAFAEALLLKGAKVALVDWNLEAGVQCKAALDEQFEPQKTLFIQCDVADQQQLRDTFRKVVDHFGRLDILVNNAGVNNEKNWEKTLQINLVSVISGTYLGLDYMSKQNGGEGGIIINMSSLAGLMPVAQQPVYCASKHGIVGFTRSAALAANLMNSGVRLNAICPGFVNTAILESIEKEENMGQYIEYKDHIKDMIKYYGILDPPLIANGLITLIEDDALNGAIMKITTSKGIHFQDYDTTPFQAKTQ
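20 nM HPGD preincubated 15 min at room temperature with compound in 50 mM Tris-HCl pH 8, 0.01% Tween 20. Started with 1 mM NAD+ and 30 uM prostaglandin E2; NADH fluorescence (360/450 nm) read 5 times over 30-s intervals, last minus first.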
Lamin A splicing – LMNA splicing modulation. HeLa LMNA splicing GFP/RFP minigene ratio, 48 h. Potency, µM (top dose mostly 46.1 µM), for inactives: top-dose ratio change, negative = inhibition, hits mostly inhibitors. 200,000 tested, 0.01% active. AID 1487; active means well fitted inhibition curve with a large enough effect in the signal ratio, with a control signal flat, not every such curve was filed as active; inconclusive means small, poorly fitted or top-dose-only effect, or effect the other way, or a change in a side signal; the % refers to the signal ratio; further: potency means the concentration at half of the fitted maximal effect
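Read-out is the ratio of GFP to DsRed2 object intensity, acquired by 488 nm laser-scanning cytometry on HeLa lamin A-EGFP minigene reporter cells. Compound incubation 48 hrs at 37 °C in Opti-MEM with 2% FBS; DMSO 0.5% final.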
ALDH1A1 inh – ALDH1A1 (human) enzyme inhibition; P00352; Purified ALDH1A1, NADH fluorescence, propionaldehyde substrate; Potency, µM (titrated, usually from 75.3 µM), without a hit: at the highest dose activity, negative = inhibition, actives largely listed as inhibitors; 220,000 tested, 7.3% active;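 further: potency means the concentration at half of the fitted maximal effect; plate controls were no enzyme wells and a reference inhibitor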
Target sequence (P00352 whole entry, looked up): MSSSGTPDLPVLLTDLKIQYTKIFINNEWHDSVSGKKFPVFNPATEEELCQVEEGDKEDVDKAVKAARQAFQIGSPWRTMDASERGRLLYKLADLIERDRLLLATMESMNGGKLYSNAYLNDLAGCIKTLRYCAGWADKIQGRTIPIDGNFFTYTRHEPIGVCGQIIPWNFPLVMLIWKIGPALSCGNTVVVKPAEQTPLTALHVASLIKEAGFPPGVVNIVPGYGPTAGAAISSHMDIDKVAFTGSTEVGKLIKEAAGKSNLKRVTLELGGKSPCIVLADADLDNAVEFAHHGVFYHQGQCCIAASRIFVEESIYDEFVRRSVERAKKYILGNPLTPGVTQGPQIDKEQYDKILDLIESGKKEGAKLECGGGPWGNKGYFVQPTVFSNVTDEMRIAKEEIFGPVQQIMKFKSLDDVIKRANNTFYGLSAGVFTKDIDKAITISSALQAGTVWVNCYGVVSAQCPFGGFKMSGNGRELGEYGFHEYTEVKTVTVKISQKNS
PNC inhibitor – inhibitors of perinucleolar compartment assembly; 140,000 tested, 3.1% active; activity change (PNC), negative = inhibition, % at 10 µM; PC3M PTB-GFP, PNC prevalence imaging, 16 h; hits give low values;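 active means readout at or below -70, meaning at least 70% loss of cells showing the perinucleolar compartment, a nuclear body marking cancer cells; inconclusive means readout between -30 and a set limit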;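 further: plate controls were DMSO wells for no effect and camptothecin positive control wells for full effect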
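Compounds are pinned in duplicate onto adhered PC3M cells stably expressing GFP-tagged PTB and incubated 16 h at 37 C. Cells are then fixed, nuclei stained with Hoechst, and PNC-positive cells counted.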
IMPase inh – membrane-permeable compound that blocks inositol monophosphatase; P97697; CHO-M1 cells, IP1 accumulation, HTRF TR-FRET ratio; inhibition (IP1 accumulation), % at 46.1 µM; 120,000 tested, under 10 active; AID 901; active means well fitted curve in the direction sought with a large enough effect in the signal ratio, not every such curve was filed as active; inconclusive means small, poorly fitted or top-dose-only effect, or a change in a side signal; inactive means no such curve, though single readings can be large or run the other way; the % refers to the signal ratio;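 further: cells stimulated with carbachol in lithium chloride buffer; plate controls were DMSO basal wells for no effect and reference inhibitor wells for full effect; higher means more IMPase inhibition seen as more IP1 and lower FRET ratio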
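Measured: the HTRF emission ratio (665/620 nm) plus the 620 nm donor channel, each fitted to the Hill equation to give AC50. Cells were CHO-M1 given compounds up to 46 uM and a 30 min carbachol stimulation at 37C.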
* hit, by the source's call; ? = inconclusive; nt = no result shown; [ ] = another dose, or the depositor's remark. An excerpt weighted towards active compounds, which were near 10% of everything screened. Unless noted, the call rests on the fitted dose curve; in most records, active means well fitted inhibition curve with a large enough effect (not every such curve was filed as active); inconclusive means small, poorly fitted or top-dose-only effect, or another doubt; inactive means no such curve, though single readings can be large or run the other way. Unless noted, on the % scale 0 is the no-effect control and ±100 the full control effect.

SMILES | KinaseGlo FLuc | HPGD inh | Lamin A splicing | ALDH1A1 inh | PNC inhibitor | IMPase inh
Cc1cccc2cc(CN(Cc3nnnn3C3CCCCC3)C3CCCC3)c3nnnn3c12 | 4% | -2% | -6% | 3.2µM* | -15 | nt
Cc1onc(-c2ccccc2Cl)c1C(=O)Nc1ccc(F)c(F)c1 | -1% | -3% | ? | 4% | -27 | -7
Oc1c(C(c2ccccn2)N2CCC(Cc3ccccc3)CC2)cc(Cl)c2cccnc12 (stereo not given) | 0% | nt | nt | 5.6µM* | nt | nt
O=C(CNC(=O)c1ccco1)OCc1c(F)cccc1Cl | 2% | 0% | -1% | 14% | 68 | 0
COc1ccc(NC(=O)CSc2cccc3cccnc23)c(OC)c1 | 2% | -17% | -6% | 6% | -27 | nt
CC1(C)CC(=O)C(C(C2=C(O)CC(C)(C)CC2=O)c2ccco2)C(=O)C1 (stereo not given) | -4% | 10µM* | 10% | ? | 6 | 0
Cc1ccc(N2C(=O)CSC23C(=O)N(CC(=O)NC2CCCCC2)c2ccccc23)cc1 (stereo not given) | nt | nt | -16%[46 µM] | nt | nt | nt
Cc1cc(C(C)(C)C)cc(S(=O)(=O)NCC(=O)O)c1C | 6% | 0% | -6% | 8.9µM* | -2 | 3
Cc1ccccc1-n1c(-c2csc3ccccc23)n[nH]c1=S | -2% | 16µM* | 2% | 22µM* | ? | nt
Nc1nc2n(n1)C1(CCCCC1)C1=C(CCCC1)N2 | 1% | -1% | -6% | ? | 14 | -11
CCOc1ccc(NC(=O)CSc2nnc3scc(-c4ccc(Cl)cc4)n23)cc1 | nt | nt | nt | nt | nt | 1
O=C(/C=C/c1ccccc1Cl)c1cccnc1 | 12% | 28µM* | ? | 14µM* | 5 | 5
COc1ncc2nc(-c3cc(F)cc(F)c3)c(=O)n(CCc3ccccc3)c2n1 | -3% | ? | nt | ? | nt | nt
N/C(Cc1cccc2ccccc12)=N\OC(=O)Cc1cccs1 | -9% | 28µM* | ? | ? | -21 | nt
Cc1c(C(=O)N2CCN(c3ccc(F)cc3)CC2)sc2nc(-c3ccccc3)cn12 | -5% | -20% | 0% | 5% | -8 | -1
Cn1c(=O)[nH]c(=O)c2c1nc(N1CCCCC1)n2CCSc1nc2ccccc2o1 | 15% | -11% | -3% | 4% | 0 | 5
COC(=O)c1ccccc1C[C@]1(C(=O)OC)C=C[C@H](C)[C@@H](c2ccccc2)N1C(=O)C(F)(F)F | 0% | -13% | nt | 10% | nt | nt
Cc1cccc(NC(=O)N(Cc2cc3cc(C)ccc3[nH]c2=O)CC2COCCO2)c1 (stereo not given) | -1% | nt | nt | 32µM* | nt | nt
COc1cc(OC)cc(C(=O)Nc2nnc(NC(=S)Nc3ccccc3)s2)c1 | 2% | -20% | ? | 22µM* | -100* | nt
O=C1C(Cl)=C(Sc2nnc3c4ccccc4c4ccccc4c3n2)C(=O)c2ccccc21 | -6%[7.66 µM] | ? | nt | ? | nt | nt
Cc1ccc(S(=O)(=O)N2CCCc3cc(NC(=O)c4ccc(C(F)(F)F)cc4)ccc32)cc1 | nt | nt | 4%[46 µM] | nt | nt | nt
O=C(CCl)N(c1ccccc1)c1ccccc1 | 7% | nt | nt | 0.045µM* | nt | nt
COC(=O)C1C(=O)N2CCCSC2=C(C#N)C1c1cccs1 (stereo not given) | 3% | -7% | 4% | 6.3µM* | -12 | 10
O=C(O)c1cc(N=Cc2ccccc2O)cc(C(=O)O)c1 | -7%[7.66 µM] | -24% | nt | -16%[13.5 µM] | nt | nt
O=C(NCc1ccc2c(c1)OCO2)C1CCN(S(=O)(=O)c2ccc(Br)s2)CC1 | -3% | -13% | -5% | ? | -5 | -3
SMILES | KinaseGlo FLuc | HPGD inh | Lamin A splicing | ALDH1A1 inh | PNC inhibitor | IMPase inh
CCCCCCc1ccc(-c2ncc(N)cn2)cc1 | 3% | ? | 12% | ? | ? | 6
CN(c1ccccc1)c1nc2ccsc2c(=O)s1 | -2% | 28µM* | 6% | -16% | 18 | -1
Cc1cc(C)c2c(=O)c(C#N)coc2c1 | nt | nt | nt | 10µM* | nt | nt
COc1ccccc1NC(=O)C1=C(C)Nc2ncnn2C1c1ccc[nH]1 (stereo not given) | nt | nt | -16%[46 µM] | nt | nt | nt
CCCCc1cc2c(cn1)=C(OC(=O)c1cccs1)C(C)(OC(=O)CC)C(=O)C=2 (stereo not given) | -8%[7.66 µM] | -8% | ? | 3.2µM* | nt | nt
CCOC(=O)CCC(=O)Nc1nnc2n1CCS2 | nt | nt | 12%[46 µM] | nt | nt | nt
COc1ccc2c(CC(=O)Nc3ccc(OC)c(NS(=O)(=O)c4ccc(F)cc4)c3)coc2c1 | 1% | -16% | ? | ? | -127* | 0
O=C(O)[C@@H]1CCCN1Cc1ccc2c(c1)OCO2 | -4%[7.66 µM] | -11% | nt | -2%[13.5 µM] | nt | nt
O=C(NCC1CCCCC1)C1CCCN(C(=O)NC2CCCCC2)C1 (stereo not given) | 1% | -21% | 5% | -3% | -18 | 4
COc1ccc(C(=O)NC2CC(=O)N(c3ccc4c(c3)OCCO4)C2)cc1 (stereo not given) | nt | nt | -2%[46 µM] | nt | nt | nt
COc1ccc(CCNC(=O)CN2CCC(C)CC2)cc1OC | -3% | -14% | 10% | 11µM* | 29 | -1
CC(=O)Nc1ccc(S(=O)(=O)Nc2ccc(S(=O)(=O)N3CCCCCC3)cc2)cc1 | 2% | -17% | -15% | 4µM* | 4 | 6
O=C(CSc1cccc[n+]1[O-])NCC1CCCCC1 | 0% | nt | nt | 1% | nt | nt
CCCCN(C(=O)CNC(=O)c1ccco1)C(C(=O)NC1CCCCC1)c1ccc(OC)cc1OC (stereo not given) | -6% | -6% | 1% | 8% | 0 | 2
O=C(NC1CS(=O)(=O)CC1NCc1ccco1)c1ccccc1 (stereo not given) | 17% | -10% | 1% | 8% | -96* | -1
CC1=C/C(=C/N(C)c2ccccc2)C(=O)S1 | -1% | 32µM* | 0% | 20µM* | -24 | 1
Cc1cc(C)cc(Nc2cc(=O)n(C3CCCCC3)c(=O)[nH]2)c1 | 0% | -5% | 4% | 0.45µM* | 1 | 1
CCc1nc2c(sc3nc4c(cc32)COC(C)(C)C4)c(=O)n1CCN(CC)CC | -1% | nt | ? | 10µM* | nt | nt
CCc1nc(Nc2ccncc2)c2oc3ccccc3c2n1 | 0% | -27% | ? | ? | -4 | 23
CCOC(=O)C1(C)C=C(Nc2cccc(C)c2)C(=O)N1c1ccccc1 (stereo not given) | nt | nt | nt | nt | nt | 5
O=C(ON=C1CCN(S(=O)(=O)c2ccccc2)CC1)c1ccc(F)cc1 | -3% | -9% | 5% | 2% | -100* | -10
CCOC(=O)C1CCN(C(=O)CS(=O)Cc2nc(-c3ccc(C)cc3)oc2C)CC1 (stereo not given) | 3% | -15% | -13% | 25µM* | 12 | -2
Cc1ccc(CCNC(=O)c2c[nH]c3ccc(S(=O)(=O)Nc4cccc(C(F)(F)F)c4)cc3c2=O)cc1 | nt | nt | -14%[46 µM] | nt | nt | nt
CC(=O)c1ccc(NC(=O)CSc2nnc(NC(=O)CN3CCOCC3)s2)cc1 | -4% | -3% | 0% | 0% | 3 | 3
